Measurements: PubChem BioAssay (Tox21)
Records with an inconclusive call do not appear. Activity calls are given as the source filed them. Calls follow the shape of the dose curve; as a rule, active = well fitted cell-killing curve with a large enough effect in the repeat runs; inconclusive = weak or mixed curves, or effect the other way; inactive = flat fitted curve, though single readings scatter.

Experiment: Caspase-3/7 induction in HepG2 cells by small molecules, qHTS cell viability counter screen (AID 1346981); also: nearly all actives have a fitted effect of over 30% in size
Details: CellTiter-Fluor fluorescence, 17 h; series mostly up to 92.4 µM; activity change, negative = cytotoxicity: at the top concentration
In short: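 Treatment of HepG2 cells with DMSO-delivered compounds ran 16 hr at 37 C following a 5-hr pre-incubation of 2,000 cells/well. CellTiter-Fluor fluorescence, read after 1 hr, served as the viability measure in a qHTS format.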
% is scaled to controls: 0 for no effect and ±100 for the full control effect; potency is read from the fitted curve at half-maximal effect.

SMILES	Potency	activity change, negative = cytotoxicity
O=C(Nc1ccc2c(O)c(N=Nc3ccc(N=Nc4ccc(S(=O)(=O)O)cc4)cc3)c(S(=O)(=O)O)cc2c1)c1ccccc1	24.3 µM (active)	–
O=S(=O)(O)c1ccccc1/C=C/c1ccc(-c2ccc(/C=C/c3ccccc3S(=O)(=O)O)cc2)cc1	–	14.6% (inactive)
O=C1CCc2cc(OCCCCc3nnnn3C3CCCCC3)ccc2N1	–	-1.11% [at 42.5 µM] (inactive)
CCC(CC)(CC(=O)Nc1cccc(/C=C/c2nc(C3CCC3)cs2)c1)C(=O)O	–	-4.65% [at 42.5 µM] (inactive)
Cc1cc(-c2ccc(N=Nc3cc(S(=O)(=O)O)c4ccccc4c3N)c(C)c2)ccc1N=Nc1cc(S(=O)(=O)O)c2ccccc2c1N	–	-10.7% (inactive)
C#C[C@]1(OC(C)=O)CC[C@H]2[C@@H]3CCC4=C[C@@H](OC(C)=O)CC[C@@H]4[C@H]3CC[C@@]21C	–	-10.8% [at 42.5 µM] (inactive)
C=CC(=O)Nc1cc2c(Nc3ccc(F)c(Cl)c3)ncnc2cc1OCCCN1CCOCC1	5.96 µM (active)	–
CCN1C(=O)c2ccccc2C1Nc1ccc(OCCN2CCCCC2)cc1 (stereo not given)	–	-3.53% [at 42.5 µM] (inactive)
CCc1oc2ccccc2c1C(=O)c1cc(I)c(O)c(I)c1	–	-2.3% [at 42.5 µM] (inactive)
Nc1cc(Cl)c(O)c(Cl)c1	–	-5.69% (inactive)
C=CCn1c(=O)n(CC=C)c(=O)n(CC=C)c1=O	–	-3.52% (inactive)
Cc1ccc(O)c(N)c1	–	-20.6% (inactive)
C#C[C@]1(OC(C)=O)CC[C@H]2[C@@H]3CCC4=C/C(=N/O)CC[C@@H]4[C@H]3CC[C@@]21CC	–	-10.1% [at 42.5 µM] (inactive)
CCC(C)n1ncn(-c2ccc(N3CCN(c4ccc(OC[C@H]5CO[C@](Cn6cncn6)(c6ccc(Cl)cc6Cl)O5)cc4)CC3)cc2)c1=O (stereo not given in full)	–	-5.32% [at 42.5 µM] (inactive)
O=C(O)c1cc(N=Nc2ccc([N+](=O)[O-])cc2)ccc1O	53.5 µM (active)	–
